In PubChem BioAssay one finds z-score and composite z-score data, which are given here for eleven compounds.

Experiment [1] in a line: HepG2 liver cancer cell viability effects, profiling panel, resazurin fluorescence, 24 h, PK04 Diversity Set (AID 1172). Further: test concentration not given here. The conditions noted are these: higher = more signal. On the technique in general: Resazurin is reduced to fluorescent resorufin, in cell work by metabolically active cells.
The nature of experiment [2]: basal S. cerevisiae growth modulation, no modifier, primary screen, OD600, strain BY4716, 24 h, basal condition (AID 1173). The conditions noted are these: OD600, 24 h, higher = more signal, called active from +8 up or from −8 down.
Experiment [3] is described as follows: MM1S myeloma cell viability, profiling panel, resazurin fluorescence, basal, 24 h, PK04 Diversity Set (AID 1174).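 Further: MM1S multiple myeloma cell line; test concentration not given here.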 The conditions noted are these: higher = more signal, called active from +8 up or from −8 down.
For experiment [4], the target named is Dihydroorotate dehydrogenase (quinone), mitochondrial (Plasmodium falciparum (isolate 3D7)) (UniProt Q08210). Nature of the experiment: PfDHODH enzyme inhibitors, primary screen, biochemical, C-terminal His tag, absorbance 600 nm (AID 1175).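 Further: recombinant parasite enzyme with a five histidine tag at its C terminus; test concentration not given here.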 The settings on record: DCIP absorbance 600 nm, higher = more signal, called active from +8 up or from −8 down.
The nature of experiment [5]: P. aeruginosa biofilm formation inhibitors, primary screen, strain PAO1, LB-PBS medium, absorbance 600 nm (AID 1176). Further: test concentration not given here. The conditions noted are these: P. aeruginosa PAO1 growth/biofilm, A600, 12 h; higher = more signal.
Experiment [6] can be described thus: S. cerevisiae RM11-1a growth modifiers, primary screen, strain RM11-1a, OD600, basal, 24 h (AID 1177).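 Further: cultures grown under basal conditions with no added stressor; test concentration not given here.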 The conditions noted are these: OD600, 24 h, higher = more signal, called active from +8 up or from −8 down.
Experiment [7] in a line: E. coli acrAB mutant growth effects, primary screen, E. coli filamentation inducers, strain DRC39, OD650, 24 h (AID 1178).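 Further: growth measured as culture turbidity by optical density at 650 nm; test concentration not given here.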 The conditions noted are these: higher = more signal, called active from +8 up or from −8 down.
Experiment [8] is described as follows: E. coli acrAB mutant growth effects, primary screen, E. coli filamentation inducers, strain DRC39, OD650, 48 h (AID 1179).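 Further: screen aims at cell division blockers that make cells filament.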 The settings on record: E. coli DRC39 delta-acrAB growth, higher = more signal, called active from +8 up or from −8 down.
Experiment [9] in a line: RPMI8226 myeloma cell viability, profiling panel, resazurin fluorescence, basal, 24 h, PK04 Diversity Set (AID 1180).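 Further: RPMI8826 multiple myeloma cell line at 5000 cells per well; test concentration not given here.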 The conditions noted are these: higher = more signal.
For experiment [10], the target named is E3 ubiquitin-protein ligase XIAP (Homo sapiens) (UniProt P98170). The experiment can be described thus: XIAP binders, primary screen, biophysical, small-molecule microarray, fluorescence 635 nm (AID 1181).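 Further: score merges 667 nm emission and signal to noise over triplicate slides.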 The conditions noted are these: small-molecule microarray binding, higher = more signal.

Active and inactive are the calls of the source. Unless noted, how the calls were made is not given here.

Dihydroorotate dehydrogenase (quinone), mitochondrial (Plasmodium falciparum (isolate 3D7)), sequence (Q08210 whole entry, looked up): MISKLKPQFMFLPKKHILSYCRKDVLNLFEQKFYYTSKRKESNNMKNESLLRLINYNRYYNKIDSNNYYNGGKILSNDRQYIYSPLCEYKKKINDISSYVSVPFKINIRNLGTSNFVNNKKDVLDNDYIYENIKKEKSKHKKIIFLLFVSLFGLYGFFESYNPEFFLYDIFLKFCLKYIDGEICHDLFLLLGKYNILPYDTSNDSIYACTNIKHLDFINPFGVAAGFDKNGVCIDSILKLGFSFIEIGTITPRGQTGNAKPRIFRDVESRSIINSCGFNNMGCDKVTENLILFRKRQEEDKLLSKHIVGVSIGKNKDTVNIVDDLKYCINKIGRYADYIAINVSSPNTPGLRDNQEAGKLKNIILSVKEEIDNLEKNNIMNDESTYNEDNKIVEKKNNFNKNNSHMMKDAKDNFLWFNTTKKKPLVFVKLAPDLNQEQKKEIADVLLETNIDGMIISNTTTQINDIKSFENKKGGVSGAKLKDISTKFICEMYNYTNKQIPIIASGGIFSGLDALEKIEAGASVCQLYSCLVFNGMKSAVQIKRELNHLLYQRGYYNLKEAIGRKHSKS
E3 ubiquitin-protein ligase XIAP (Homo sapiens), sequence (P98170 whole entry, looked up): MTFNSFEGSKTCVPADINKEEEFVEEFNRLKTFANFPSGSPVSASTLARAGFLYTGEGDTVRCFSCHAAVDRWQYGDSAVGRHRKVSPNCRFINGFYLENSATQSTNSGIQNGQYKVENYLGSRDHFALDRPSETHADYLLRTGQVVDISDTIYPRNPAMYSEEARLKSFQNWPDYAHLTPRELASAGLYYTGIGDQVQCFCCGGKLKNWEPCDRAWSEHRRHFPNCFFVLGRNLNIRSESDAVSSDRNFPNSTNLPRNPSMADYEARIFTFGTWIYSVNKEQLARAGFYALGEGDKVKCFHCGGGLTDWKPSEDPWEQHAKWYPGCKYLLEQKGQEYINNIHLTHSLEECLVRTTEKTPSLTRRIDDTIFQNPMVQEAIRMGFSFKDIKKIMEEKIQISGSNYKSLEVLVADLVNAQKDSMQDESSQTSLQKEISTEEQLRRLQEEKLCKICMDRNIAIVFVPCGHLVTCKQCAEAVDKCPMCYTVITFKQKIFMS

With `O=C1OCCC=C[C@H]2OC34C=CCN(Cn5nnc6ccccc65)C(=O)[C@H]3N(CCO)C(=O)[C@@H]4C12` (stereo not given in full), the z-score in experiment [1] is 1.02; in experiment [2] it was 0.202 (inactive); in experiment [3], 0.542 (inactive); in [5] it was 0.152 (inactive); in experiment [6], -0.18 (inactive); in experiment [7], -0.0287 (inactive). In addition, the z-score in experiment [8] was -0.249 (inactive); in experiment [9], 0.0841. The composite z-score in experiment [4] was -1.15 (inactive); in experiment [10] it was -0.146.
Turning to `C=CCNC(=O)[C@H]1[C@@H]2C(=O)O[C@@H](c3ccccc3)[C@@H](c3ccccc3)N2[C@@H](c2ccc(O)cc2)[C@]12C(=O)Nc1ccc(C#CCCO)cc12`, the z-score was 1.13 in [1]; 0.189 (inactive) in experiment [2]; 1.16 (inactive) in [3]; -0.42 (inactive) in [5]; 0.957 (inactive) in [6]; 0.516 (inactive) in experiment [7]. Besides, the z-score was 0.567 (inactive) in experiment [8] and 1.08 in experiment [9]. The results for the composite z-score in experiment [4] and in experiment [10] were 0.0992 (inactive) and -0.198, respectively.
As for `COC(=O)[C@@]1(Cc2ccccc2)[C@H]2c3cc(C(=O)N(C)C)n(Cc4ccc(OC)c(OC)c4)c3C[C@H]2CN1C(=O)c1ccccc1`, the z-score was -0.872 in experiment [1]; 0.721 (inactive) in experiment [2]; -0.799 (inactive) in [3]; 0.302 (inactive) in experiment [5]; 0.358 (inactive) in experiment [6]; -0.874 (inactive) in experiment [7]. For the same compound, the z-score was -0.695 (inactive) in experiment [8] and -2.19 in [9]. Also, the composite z-score in [4] was -0.831 (inactive); in [10] it was -0.289.
As for `COC(=O)[C@H](Cc1ccccc1)N[C@H](/C=C/C1CC1)[C@@H](O)Cc1ccccc1`, the z-score in [1] was 1; in experiment [2] it was -4.55 (inactive); in [3] it was 1.2 (inactive); in experiment [5], -0.708 (inactive); in experiment [6], -1.44 (inactive); in [7], 1.58 (inactive). Besides, the figures for the z-score in [8] and in experiment [9] were 0.398 (inactive) and 0.663, respectively. Moreover, the composite z-score is 1.14 (inactive) in experiment [4] and -0.195 in [10].
Turning to `COC(=O)[C@@]1(CCC(=O)OC(C)(C)C)N=C(c2ccc(OCCCO)cc2)O[C@H]1c1ccccc1`, the z-score is -0.291 in experiment [1]; -0.814 (inactive) in experiment [2]; -1.34 (inactive) in [3]; 0.618 (inactive) in [5]; 1.47 (inactive) in experiment [6]; -3.29 (inactive) in experiment [7]. Also, the z-score was -0.735 (inactive) in experiment [8] and -0.808 in experiment [9]. Further, the composite z-score was 1.27 (inactive) in [4] and -0.0095 in experiment [10].
As for `CC(C)[Si](C#CCCCC#N)(Oc1ccccc1Br)C(C)C`, the z-score is -0.192 in [1]; -3.82 (inactive) in [2]; 0.456 (inactive) in [3]; 0.313 (inactive) in experiment [5]; -0.218 (inactive) in experiment [6]; -0.9 (inactive) in [7]. For the same compound, the z-score is -0.832 (inactive) in experiment [8] and -0.193 in [9]. Also, the results for the composite z-score in [4] and in [10] were 0.0781 (inactive) and -0.0525, respectively.
Regarding `CC(C)[C@@H](C(=O)O)n1cc(C2(O)CCCCC2)nn1`, the z-score was 0.853 in experiment [1]; -1.45 (inactive) in [2]; 0.979 (inactive) in experiment [3]; 0.313 (inactive) in experiment [5]; -0.513 (inactive) in experiment [6]; 0.738 (inactive) in experiment [7]. In addition, the results for the z-score in experiment [8] and in experiment [9] were -0.195 (inactive) and 0.354, respectively. In addition, the results for the composite z-score in [4] and in experiment [10] were -0.549 (inactive) and 0.0077, respectively.
Take `[N-]=[N+]=Nc1ccccc1C[C@]1(C(=O)NCC(O)CO)N=C(c2ccc(OCCCO)cc2)O[C@H]1c1ccccc1` (stereo not given in full): the z-score in [1] is -0.577; in [2], -1.23 (inactive); in experiment [3] it was -0.62 (inactive); in experiment [5], 1.13 (inactive); in experiment [6], 2 (inactive); in experiment [7] it was -0.283 (inactive). In addition, the values for the z-score in [8] and in experiment [9] were -0.949 (inactive) and -1, respectively. Moreover, the composite z-score in experiment [4] was 0.986 (inactive); in experiment [10], -0.0525.
`CC[C@@H]1C=C(C(=O)O)[C@H](c2ccc(C)cc2)N1S(=O)(=O)c1ccc(C)cc1`: the z-score is 0.675 in [1]; 0.174 (inactive) in experiment [2]; 0.0178 (inactive) in experiment [3]; -0.433 (inactive) in experiment [5]; -0.66 (inactive) in experiment [6]; -0.303 (inactive) in experiment [7]. The figures for the z-score in experiment [8] and in [9] were 0.637 (inactive) and -0.0794, respectively. In addition, the composite z-score in experiment [4] is -1.85 (inactive); in [10] it was 0.0701.
Consider `Cc1ccc(/C=C/C=O)cc1`, for which the z-score in [1] is -0.466; in [2], -1.75 (inactive); in experiment [3] it was -0.509 (inactive); in [5], -0.64 (inactive); in experiment [6] it was 0.213 (inactive); in experiment [7], 0.562 (inactive). The results for the z-score in experiment [8] and in [9] were 0.386 (inactive) and 0.812, respectively. The composite z-score is -0.962 (inactive) in [4] and -0.214 in experiment [10].
On to `CS(=O)(=O)CCOC(=O)C1=CC(CCCO)=CC(C2CC2)N(Cc2cc3c(cc2Br)OCO3)C=C1C(=O)OCCS(C)(=O)=O` (stereo not given), for which the z-score in experiment [1] is 0.0423; in [2], -2.22 (inactive); in experiment [3], -0.134 (inactive); in [5] it was 0.118 (inactive); in [6], 0.37 (inactive); in experiment [7] it was 1.17 (inactive). The z-score in [8] is 0.892 (inactive); in [9] it was -0.0822. The results for the composite z-score in experiment [4] and in experiment [10] were -1.5 (inactive) and 0.448, respectively.
